# Experiments:
# Assay in all cases: DAPPL (digital affinity profiling via proximity ligation, sequencing); 10 mM Tris-HCl pH 7.5, 50 mM NaCl, 1 mM DTT, 4% glycerol, room temperature, 30 min; GST-TFs on glutathione beads, 16-mer random dsDNA library, 0.1% formaldehyde crosslink after washing; high values mean tight binding
# [1] = target: T1, FLI1 (Homo sapiens, UniProt Q01543 1-452); settings: protein: recombinant; tags: N-terminal GST; dsDNA, one strand shown
# T1 sequence: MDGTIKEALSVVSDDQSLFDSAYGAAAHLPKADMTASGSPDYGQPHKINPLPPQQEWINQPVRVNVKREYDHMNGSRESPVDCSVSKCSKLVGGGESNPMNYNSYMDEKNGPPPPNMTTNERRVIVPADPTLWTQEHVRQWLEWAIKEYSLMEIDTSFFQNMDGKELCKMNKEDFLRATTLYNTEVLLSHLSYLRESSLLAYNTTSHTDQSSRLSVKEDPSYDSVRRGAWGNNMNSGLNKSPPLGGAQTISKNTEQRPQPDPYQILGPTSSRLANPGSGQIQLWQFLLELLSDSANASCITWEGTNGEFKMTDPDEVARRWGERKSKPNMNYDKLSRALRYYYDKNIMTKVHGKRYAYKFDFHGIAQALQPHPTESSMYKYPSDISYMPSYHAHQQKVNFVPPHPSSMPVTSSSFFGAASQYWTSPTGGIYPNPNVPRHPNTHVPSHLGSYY
# Outline: (§1)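 In yeast, human transcription factors were expressed with a GST fusion, then pulled down on glutathione beads and given DNA barcodes. Pooled with a tag-only sample, they were exposed to 200 nmole of a 16-mer random double-stranded DNA library (Tris/NaCl/DTT/glycerol buffer, room temperature, 30 min), washed, crosslinked with 0.1% formaldehyde, proximity-ligated using BsaI/T4 ligase for 1 h at 37 °C, PCR-amplified and read on an Illumina NextSeq500. Each hexamer's frequency of reads for a factor, divided by the matching frequency for the tag-only sample, gives the binding signal.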
# [2] = target: T2, ELK1 (Homo sapiens, UniProt P19419 1-428); settings: protein: recombinant; tags: N-terminal GST; dsDNA, one strand shown
# T2 sequence: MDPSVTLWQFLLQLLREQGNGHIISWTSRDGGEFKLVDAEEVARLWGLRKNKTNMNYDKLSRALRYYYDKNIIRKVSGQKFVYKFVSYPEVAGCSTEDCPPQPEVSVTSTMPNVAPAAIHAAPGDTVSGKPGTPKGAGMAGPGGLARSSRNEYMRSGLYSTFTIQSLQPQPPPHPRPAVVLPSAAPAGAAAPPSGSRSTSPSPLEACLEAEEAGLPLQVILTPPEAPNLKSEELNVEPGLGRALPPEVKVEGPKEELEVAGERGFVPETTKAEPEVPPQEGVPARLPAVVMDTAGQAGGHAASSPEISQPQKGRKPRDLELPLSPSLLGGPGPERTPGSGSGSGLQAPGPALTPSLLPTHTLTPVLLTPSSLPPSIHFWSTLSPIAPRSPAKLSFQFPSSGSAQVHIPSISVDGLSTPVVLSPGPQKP
# Outline: as §1
# [3] = target: T3, GABPA (Homo sapiens, UniProt Q06546 1-454); settings: protein: recombinant; tags: N-terminal GST; dsDNA, one strand shown
# T3 sequence: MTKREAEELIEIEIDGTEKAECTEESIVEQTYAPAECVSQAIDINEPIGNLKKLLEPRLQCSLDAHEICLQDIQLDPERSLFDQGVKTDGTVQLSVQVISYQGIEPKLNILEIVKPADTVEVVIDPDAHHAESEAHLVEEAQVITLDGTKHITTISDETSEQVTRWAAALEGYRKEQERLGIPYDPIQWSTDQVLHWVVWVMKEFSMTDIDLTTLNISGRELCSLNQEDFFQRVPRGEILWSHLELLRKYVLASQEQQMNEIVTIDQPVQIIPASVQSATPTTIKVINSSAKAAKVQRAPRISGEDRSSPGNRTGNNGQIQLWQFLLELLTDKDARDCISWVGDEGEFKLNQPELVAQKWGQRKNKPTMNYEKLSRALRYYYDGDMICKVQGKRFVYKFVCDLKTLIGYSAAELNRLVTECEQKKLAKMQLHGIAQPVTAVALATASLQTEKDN
# Outline: as §1
# [4] = target: T4, ERG (Homo sapiens, UniProt P11308 1-479); settings: protein: recombinant; tags: N-terminal GST; dsDNA, one strand shown
# T4 sequence: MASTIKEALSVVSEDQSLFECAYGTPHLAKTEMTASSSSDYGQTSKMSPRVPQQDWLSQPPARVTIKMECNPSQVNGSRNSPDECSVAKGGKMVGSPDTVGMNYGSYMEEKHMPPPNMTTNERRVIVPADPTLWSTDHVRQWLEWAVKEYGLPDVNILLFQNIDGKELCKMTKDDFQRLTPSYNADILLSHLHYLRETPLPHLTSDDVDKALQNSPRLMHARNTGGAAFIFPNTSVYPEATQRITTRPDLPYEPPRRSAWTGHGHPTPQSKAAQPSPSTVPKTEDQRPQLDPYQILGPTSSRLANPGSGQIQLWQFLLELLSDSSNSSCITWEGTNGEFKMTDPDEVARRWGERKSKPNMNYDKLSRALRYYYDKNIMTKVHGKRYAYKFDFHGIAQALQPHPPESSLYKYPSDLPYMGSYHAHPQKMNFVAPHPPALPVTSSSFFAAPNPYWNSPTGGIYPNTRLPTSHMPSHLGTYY
# Outline: as §1
# [5] = target: ELF1 (Homo sapiens, UniProt P32519 1-619); settings: protein: recombinant; tags: N-terminal GST; dsDNA, one strand shown
# Chain of ELF1 (P32519 whole entry): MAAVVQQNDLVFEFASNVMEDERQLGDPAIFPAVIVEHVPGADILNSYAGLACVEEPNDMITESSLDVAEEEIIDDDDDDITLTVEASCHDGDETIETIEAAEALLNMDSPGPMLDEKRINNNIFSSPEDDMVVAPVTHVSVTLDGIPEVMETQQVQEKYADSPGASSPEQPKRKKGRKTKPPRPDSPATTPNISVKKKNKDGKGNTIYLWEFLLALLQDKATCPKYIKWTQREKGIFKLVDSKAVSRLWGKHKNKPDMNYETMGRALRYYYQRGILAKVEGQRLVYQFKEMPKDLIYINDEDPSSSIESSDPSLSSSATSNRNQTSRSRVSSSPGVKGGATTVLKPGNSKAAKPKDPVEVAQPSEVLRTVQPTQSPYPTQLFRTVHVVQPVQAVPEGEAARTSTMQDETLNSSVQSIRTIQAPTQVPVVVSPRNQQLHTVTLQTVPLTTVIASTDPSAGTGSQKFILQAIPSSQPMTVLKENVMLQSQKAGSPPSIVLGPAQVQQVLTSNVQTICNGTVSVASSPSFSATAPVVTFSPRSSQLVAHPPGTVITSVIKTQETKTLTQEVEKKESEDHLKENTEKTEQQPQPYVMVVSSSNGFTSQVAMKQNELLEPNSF
# Outline: as §1
# [6] = target: T5, EHF (Homo sapiens, UniProt Q9NZC4 1-300); settings: protein: recombinant; tags: N-terminal GST; dsDNA, one strand shown
# T5 sequence: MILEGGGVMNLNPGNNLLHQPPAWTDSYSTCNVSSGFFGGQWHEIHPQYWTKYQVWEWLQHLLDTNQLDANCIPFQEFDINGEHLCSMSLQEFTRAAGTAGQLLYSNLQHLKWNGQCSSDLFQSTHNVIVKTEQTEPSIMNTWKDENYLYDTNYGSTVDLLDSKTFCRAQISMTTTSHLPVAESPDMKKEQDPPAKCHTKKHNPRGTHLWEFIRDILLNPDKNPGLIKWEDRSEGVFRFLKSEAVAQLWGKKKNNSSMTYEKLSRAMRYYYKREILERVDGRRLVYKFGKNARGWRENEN
# Outline: as §1
# [7] = target: SPI1 (Homo sapiens, UniProt P17947 1-270); settings: protein: recombinant; tags: N-terminal GST; dsDNA, one strand shown
# Outline: as §1
# [8] = target: SPIB (Homo sapiens, UniProt Q01892 1-262); settings: protein: recombinant; tags: N-terminal GST; dsDNA, one strand shown
# Chain of SPIB (Q01892 whole entry): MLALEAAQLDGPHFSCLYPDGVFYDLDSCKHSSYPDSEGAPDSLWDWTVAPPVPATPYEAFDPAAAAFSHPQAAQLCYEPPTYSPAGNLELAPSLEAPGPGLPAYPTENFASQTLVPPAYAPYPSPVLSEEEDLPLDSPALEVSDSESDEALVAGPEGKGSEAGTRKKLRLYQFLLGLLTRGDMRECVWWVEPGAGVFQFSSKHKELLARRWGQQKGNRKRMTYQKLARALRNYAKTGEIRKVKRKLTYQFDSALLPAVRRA
# Outline: as §1
# [9] = target: T6, ELK3 (Homo sapiens, UniProt P41970 1-407); settings: protein: recombinant; tags: N-terminal GST; dsDNA, one strand shown
# T6 sequence: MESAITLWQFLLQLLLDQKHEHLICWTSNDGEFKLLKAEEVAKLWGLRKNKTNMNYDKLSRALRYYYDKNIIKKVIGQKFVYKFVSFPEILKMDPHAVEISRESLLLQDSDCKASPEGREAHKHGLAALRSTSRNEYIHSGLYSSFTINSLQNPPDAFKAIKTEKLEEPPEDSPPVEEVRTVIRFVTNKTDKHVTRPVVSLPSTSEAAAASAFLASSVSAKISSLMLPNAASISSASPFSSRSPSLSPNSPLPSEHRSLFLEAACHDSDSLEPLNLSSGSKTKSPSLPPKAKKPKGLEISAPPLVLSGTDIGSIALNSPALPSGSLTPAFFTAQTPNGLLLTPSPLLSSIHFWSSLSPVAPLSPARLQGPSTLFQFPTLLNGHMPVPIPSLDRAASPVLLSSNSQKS
# Outline: as §1
# [10] = target: T7, FEV (Homo sapiens, UniProt Q99581 1-238); settings: protein: recombinant; tags: N-terminal GST; dsDNA, one strand shown
# T7 sequence: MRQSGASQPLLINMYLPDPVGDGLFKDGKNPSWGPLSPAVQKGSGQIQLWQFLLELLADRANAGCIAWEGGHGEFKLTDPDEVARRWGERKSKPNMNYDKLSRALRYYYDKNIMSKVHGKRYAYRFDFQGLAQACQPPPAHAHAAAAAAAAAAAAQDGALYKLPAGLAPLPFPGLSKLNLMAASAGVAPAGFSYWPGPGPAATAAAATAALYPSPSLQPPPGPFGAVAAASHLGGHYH
# Outline: as §1
# [11] = target: ETV5 (Homo sapiens, UniProt P41161 1-510); settings: protein: recombinant; tags: N-terminal GST; dsDNA, one strand shown
# Chain of ETV5 (P41161 whole entry): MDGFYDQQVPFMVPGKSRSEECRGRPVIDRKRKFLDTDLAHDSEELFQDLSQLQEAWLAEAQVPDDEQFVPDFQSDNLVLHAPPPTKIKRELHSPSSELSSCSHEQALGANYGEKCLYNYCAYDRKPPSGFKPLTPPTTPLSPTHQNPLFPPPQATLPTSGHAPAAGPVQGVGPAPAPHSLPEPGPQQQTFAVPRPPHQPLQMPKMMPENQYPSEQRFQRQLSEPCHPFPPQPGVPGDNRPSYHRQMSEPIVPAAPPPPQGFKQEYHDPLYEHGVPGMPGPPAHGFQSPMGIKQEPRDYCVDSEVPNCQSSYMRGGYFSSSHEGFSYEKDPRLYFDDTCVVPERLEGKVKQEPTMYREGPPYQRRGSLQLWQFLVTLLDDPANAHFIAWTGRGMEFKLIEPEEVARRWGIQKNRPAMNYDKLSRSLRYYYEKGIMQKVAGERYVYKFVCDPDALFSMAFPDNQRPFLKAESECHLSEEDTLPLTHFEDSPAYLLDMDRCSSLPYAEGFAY
# Outline: as §1
# [12] = target: HSF1 (Homo sapiens, UniProt Q00613 1-529); settings: protein: recombinant; tags: N-terminal GST; chain copies: 3; dsDNA, one strand shown
# Chain of HSF1 (Q00613 whole entry): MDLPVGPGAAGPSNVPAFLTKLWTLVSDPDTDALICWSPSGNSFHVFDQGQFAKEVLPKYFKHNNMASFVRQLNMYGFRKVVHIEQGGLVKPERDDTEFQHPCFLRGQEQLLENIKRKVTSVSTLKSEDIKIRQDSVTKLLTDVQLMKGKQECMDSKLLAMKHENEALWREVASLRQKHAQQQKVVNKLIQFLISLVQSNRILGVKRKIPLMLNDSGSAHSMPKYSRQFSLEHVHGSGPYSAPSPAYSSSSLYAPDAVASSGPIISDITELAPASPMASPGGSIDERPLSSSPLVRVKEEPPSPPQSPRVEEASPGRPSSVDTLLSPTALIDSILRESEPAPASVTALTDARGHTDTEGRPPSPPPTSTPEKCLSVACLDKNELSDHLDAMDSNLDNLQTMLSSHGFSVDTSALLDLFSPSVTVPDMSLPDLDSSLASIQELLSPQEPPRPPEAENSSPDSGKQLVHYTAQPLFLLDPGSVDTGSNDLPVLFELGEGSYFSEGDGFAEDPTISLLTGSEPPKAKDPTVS
# Outline: as §1
# [13] = target: T8, SPIC (Homo sapiens, UniProt Q8N5J4 1-248); settings: protein: recombinant; tags: N-terminal GST; dsDNA, one strand shown
# T8 sequence: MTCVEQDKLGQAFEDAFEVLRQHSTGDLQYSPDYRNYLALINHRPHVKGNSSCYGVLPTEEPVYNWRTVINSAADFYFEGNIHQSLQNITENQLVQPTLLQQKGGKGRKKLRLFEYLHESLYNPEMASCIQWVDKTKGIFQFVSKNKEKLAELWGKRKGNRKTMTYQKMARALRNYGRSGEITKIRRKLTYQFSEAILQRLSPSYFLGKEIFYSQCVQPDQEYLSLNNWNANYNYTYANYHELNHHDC
# Outline: as §1
# [14] = target: ELF4 (Homo sapiens, UniProt Q99607 1-663); settings: protein: recombinant; tags: N-terminal GST; dsDNA, one strand shown
# Chain of ELF4 (Q99607 whole entry): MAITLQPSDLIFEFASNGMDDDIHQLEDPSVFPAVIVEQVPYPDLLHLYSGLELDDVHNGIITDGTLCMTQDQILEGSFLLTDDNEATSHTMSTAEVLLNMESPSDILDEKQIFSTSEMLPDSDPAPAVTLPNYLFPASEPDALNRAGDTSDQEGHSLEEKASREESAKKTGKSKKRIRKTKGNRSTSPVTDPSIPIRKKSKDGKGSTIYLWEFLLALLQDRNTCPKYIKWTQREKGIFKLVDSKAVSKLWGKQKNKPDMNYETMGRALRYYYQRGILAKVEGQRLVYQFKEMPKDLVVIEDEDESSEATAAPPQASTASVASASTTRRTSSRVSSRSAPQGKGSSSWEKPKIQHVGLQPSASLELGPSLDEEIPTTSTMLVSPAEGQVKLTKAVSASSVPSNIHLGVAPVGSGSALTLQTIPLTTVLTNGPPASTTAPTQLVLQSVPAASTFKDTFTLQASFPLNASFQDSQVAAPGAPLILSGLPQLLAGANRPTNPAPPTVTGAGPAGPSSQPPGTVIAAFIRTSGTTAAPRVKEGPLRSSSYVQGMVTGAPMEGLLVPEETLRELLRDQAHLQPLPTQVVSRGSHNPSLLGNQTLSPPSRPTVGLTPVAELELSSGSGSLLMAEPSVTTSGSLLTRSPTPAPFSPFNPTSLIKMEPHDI
# Outline: as §1
# [15] = target: T9, ELK4 (Homo sapiens, UniProt P28324-2 1-405); settings: protein: recombinant; tags: N-terminal GST; dsDNA, one strand shown
# T9 sequence: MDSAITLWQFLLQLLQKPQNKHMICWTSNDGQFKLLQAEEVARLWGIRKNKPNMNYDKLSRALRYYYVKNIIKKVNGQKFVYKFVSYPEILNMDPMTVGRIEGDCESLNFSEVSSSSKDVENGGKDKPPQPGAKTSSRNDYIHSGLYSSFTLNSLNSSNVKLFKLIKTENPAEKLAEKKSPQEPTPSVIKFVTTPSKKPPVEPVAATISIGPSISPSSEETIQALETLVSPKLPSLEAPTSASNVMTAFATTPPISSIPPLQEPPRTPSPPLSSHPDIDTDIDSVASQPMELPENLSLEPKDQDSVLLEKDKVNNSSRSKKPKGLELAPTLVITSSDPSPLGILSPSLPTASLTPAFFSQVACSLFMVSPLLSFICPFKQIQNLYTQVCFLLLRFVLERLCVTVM
# Outline: as §1
# [16] = target: T10, ETV2 (Homo sapiens, UniProt O00321 1-342); settings: protein: recombinant; tags: N-terminal GST; dsDNA, one strand shown
# T10 sequence: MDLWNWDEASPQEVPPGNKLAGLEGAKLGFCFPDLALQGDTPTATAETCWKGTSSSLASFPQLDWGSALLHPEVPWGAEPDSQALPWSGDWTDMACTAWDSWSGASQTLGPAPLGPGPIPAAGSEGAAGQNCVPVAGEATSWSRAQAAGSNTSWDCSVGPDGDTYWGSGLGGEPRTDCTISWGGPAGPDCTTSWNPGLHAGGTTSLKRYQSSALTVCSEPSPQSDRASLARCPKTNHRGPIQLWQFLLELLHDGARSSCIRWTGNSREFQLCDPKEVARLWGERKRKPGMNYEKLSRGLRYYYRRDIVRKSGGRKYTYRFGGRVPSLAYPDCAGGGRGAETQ
# Outline: as §1
# [17] = target: T11, ELF3 (Homo sapiens, UniProt P78545 1-371); settings: protein: recombinant; tags: N-terminal GST; dsDNA, one strand shown
# T11 sequence: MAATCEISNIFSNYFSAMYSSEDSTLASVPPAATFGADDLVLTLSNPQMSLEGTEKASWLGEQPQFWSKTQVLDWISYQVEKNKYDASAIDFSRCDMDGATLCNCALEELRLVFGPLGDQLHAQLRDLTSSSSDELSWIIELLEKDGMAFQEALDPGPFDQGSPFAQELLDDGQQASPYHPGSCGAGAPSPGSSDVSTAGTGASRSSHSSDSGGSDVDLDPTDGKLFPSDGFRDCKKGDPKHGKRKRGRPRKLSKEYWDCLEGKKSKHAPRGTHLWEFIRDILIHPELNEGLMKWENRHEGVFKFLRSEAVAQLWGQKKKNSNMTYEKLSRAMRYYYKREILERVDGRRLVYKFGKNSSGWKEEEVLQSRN
# Outline: as §1
# [18] = target: ETV1 (Homo sapiens, UniProt P50549 1-477); settings: protein: recombinant; tags: N-terminal GST; dsDNA, one strand shown
# Chain of ETV1 (P50549 whole entry): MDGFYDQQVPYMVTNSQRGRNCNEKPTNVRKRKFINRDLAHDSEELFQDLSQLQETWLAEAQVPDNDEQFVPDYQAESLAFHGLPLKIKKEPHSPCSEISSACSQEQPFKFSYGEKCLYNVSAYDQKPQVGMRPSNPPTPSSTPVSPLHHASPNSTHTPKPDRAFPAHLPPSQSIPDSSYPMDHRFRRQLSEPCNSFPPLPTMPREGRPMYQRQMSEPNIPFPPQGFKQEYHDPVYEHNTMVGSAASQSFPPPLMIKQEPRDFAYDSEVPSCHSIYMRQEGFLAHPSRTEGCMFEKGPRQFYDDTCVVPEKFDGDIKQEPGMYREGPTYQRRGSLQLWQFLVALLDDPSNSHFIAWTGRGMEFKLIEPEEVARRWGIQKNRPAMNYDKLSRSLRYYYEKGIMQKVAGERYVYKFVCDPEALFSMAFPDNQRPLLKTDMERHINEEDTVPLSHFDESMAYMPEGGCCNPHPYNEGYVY
# Outline: as §1
sequence,measurement,setting,value
CGACCA,binding signal,[1],"1.2 fold enrichment (6-mer frequency, TF over GST control)"
same,binding signal,[2],"1.27 fold enrichment (6-mer frequency, TF over GST control)"
same,binding signal,[3],"1.23 fold enrichment (6-mer frequency, TF over GST control)"
same,binding signal,[4],"1.15 fold enrichment (6-mer frequency, TF over GST control)"
same,binding signal,[5],"1.31 fold enrichment (6-mer frequency, TF over GST control)"
same,binding signal,[6],"1.28 fold enrichment (6-mer frequency, TF over GST control)"
same,binding signal,[7],"1.24 fold enrichment (6-mer frequency, TF over GST control)"
same,binding signal,[8],"1.16 fold enrichment (6-mer frequency, TF over GST control)"
same,binding signal,[9],"1.37 fold enrichment (6-mer frequency, TF over GST control)"
same,binding signal,[10],"1.3 fold enrichment (6-mer frequency, TF over GST control)"
same,binding signal,[11],"1.17 fold enrichment (6-mer frequency, TF over GST control)"
same,binding signal,[12],"1.14 fold enrichment (6-mer frequency, TF over GST control)"
same,binding signal,[13],"1.12 fold enrichment (6-mer frequency, TF over GST control)"
same,binding signal,[14],"1.39 fold enrichment (6-mer frequency, TF over GST control)"
same,binding signal,[15],"1.31 fold enrichment (6-mer frequency, TF over GST control)"
same,binding signal,[16],"1.35 fold enrichment (6-mer frequency, TF over GST control)"
same,binding signal,[17],"1.32 fold enrichment (6-mer frequency, TF over GST control)"
same,binding signal,[18],"1.23 fold enrichment (6-mer frequency, TF over GST control)"
